# Data taken from PubChem BioAssay AID1851 (National Center for Advancing Translational Sciences (NCATS), 2009).
# The whole screen tested about 16,000 compounds, of which about 5,800 (36%) were called active. Roughly 23% stayed inconclusive and do not appear here. The list shows a part of the results. Values without a mark were called inactive. Calls come from the whole dose curve; as a rule, active = well fitted curve in the direction sought with a large enough effect; inconclusive = small, poorly fitted or top-dose-only effect, or effect the other way; inactive = no such curve, though single readings can be large or run the other way.
# Target: Cytochrome P450 2C19 (Homo sapiens) (UniProt P33261)
# Sequence (P33261 whole entry, looked up): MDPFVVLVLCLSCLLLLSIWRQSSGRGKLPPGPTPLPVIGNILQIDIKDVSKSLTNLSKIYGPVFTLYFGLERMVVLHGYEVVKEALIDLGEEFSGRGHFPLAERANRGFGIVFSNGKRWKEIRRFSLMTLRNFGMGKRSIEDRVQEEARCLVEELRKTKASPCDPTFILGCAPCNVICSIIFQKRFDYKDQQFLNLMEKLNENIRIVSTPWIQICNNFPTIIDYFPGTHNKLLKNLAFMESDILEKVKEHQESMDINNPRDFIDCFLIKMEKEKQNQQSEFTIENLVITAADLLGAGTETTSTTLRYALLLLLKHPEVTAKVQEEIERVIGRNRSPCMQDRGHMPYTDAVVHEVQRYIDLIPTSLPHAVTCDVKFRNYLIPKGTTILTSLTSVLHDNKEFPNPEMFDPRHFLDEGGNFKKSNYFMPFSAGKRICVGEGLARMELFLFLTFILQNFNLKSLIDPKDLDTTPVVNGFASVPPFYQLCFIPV
# Assay: Cytochrome panel assay with activity outcomes
# Conditions: recombinant CYP, pro-luciferin dealkylation, luminescence, p450-cyp2c19; series mostly up to 57.1 µM
# % is set by controls: 0 for no effect and ±100 for the full control effect.
SMILES,AC50,"activity, negative = inhibition"
CCCCNc1c(C(=O)OCC)c(C)nc2c1cnn2CC,inactive,
CC(=O)NN1C(=O)c2ccc(Oc3cccc([N+](=O)[O-])c3)cc2C1=O,11.2 µM (active),
Nc1ccc(Nc2ccccc2)cc1,10 µM (active),
COc1ccc(Nc2cc(=O)n(C3CCCCC3)c(=O)[nH]2)c(OC)c1,10 µM (active),
Nc1ccccc1S[C@@H](C[N+](=O)[O-])c1ccc2c(c1)OCO2,1.58 µM (active),
COc1ccc([C@@H]2CNC(=O)C2)cc1OC1CCCC1,inactive,
O=C(c1cnccn1)N1CCC2(CCCN(c3ccccc3)C2)CC1,0.501 µM (active),
C=CCNC(=O)c1ccccc1Cl,inactive,
CN1CCN2c3ncccc3Cc3ccccc3C2C1 (stereo not drawn),0.0501 µM (active),
CO[C@H]1COC(=O)[C@H](C)NC(=O)C/C=C\[C@@H](C)[C@@H](NS(=O)(=O)c2ccc(C)cc2)COC(=O)C/C=C\[C@@H]1C,,24.1% [at 11.4 µM]
CC(=O)Nc1ccnc(-c2cccnc2)n1,inactive,
O=C(c1cccc(F)c1)N1CCC2(CC1)CN(Cc1ccccc1)C2,inactive,
Cc1cnc2cc(Cl)ccc2c1SCC(=O)O,,24.8% [at 11.4 µM]
O=C(O)[C@H](/C=C\c1ccccc1)c1ccccc1,,-22.1% [at 11.4 µM]
COC(=O)N1CCC[C@@]2(CCN(c3ncccn3)C2)C1,inactive,
CCCc1nnc(SCC(=O)N2CCCCC2)n1CCCOC,inactive,
C=CCn1c(=O)c(C(=O)NCCN(CC)CC)c(O)c2ccccc21,inactive,
COc1ccccc1N1CCN(CCN2C(=O)CC3(CCCC3)CC2=O)CC1,inactive,
COc1ccc(C(=O)N2CCC3(CCN(Cc4ccncc4)CC3)CC2)cc1,inactive,
COc1ccc(-n2c(=O)c(C)nc3cnc(Oc4ccccc4)nc32)cc1,inactive,
Cc1cccc(OCCn2c(-c3ccco3)nc3ccccc32)c1,1.58 µM (active),

SMILES,AC50,"activity, negative = inhibition"
O=C(N/N=C/c1cccc(OC2CSC2)c1)c1ccccc1O,inactive,
CNc1nc(C)cc(C)c1S(=O)(=O)c1ccc(Cl)cc1,0.708 µM (active),
COc1ccc(OCc2nnc(SCC(=O)N3c4ccccc4Sc4ccc(Cl)cc43)o2)cc1,6.31 µM (active),
Cn1sc(NC(=O)c2ccccc2Cl)nc1=O,14.1 µM (active),
CC(=O)SC[C@@H](Cc1ccccc1)C(=O)NCC(=O)OCc1ccccc1,0.126 µM (active),
O=C(COc1cccc2ccccc12)N1c2ccccc2CCc2ccccc21,0.447 µM (active),
CN(C)Cc1ccccc1-c1nccc(NC2CC2)n1,inactive,
Nc1nccc(Nc2ccc(S(N)(=O)=O)cc2)n1,,-11.8% [at 11.4 µM]
CN1CCc2ccccc2[C@@H]1Cc1ccccc1NC(=O)c1sc2ccccc2c1Cl,2.51 µM (active),
CNc1ncnc2c1ncn2[C@@H]1O[C@@H](CO)[C@H](O)[C@@H]1O,inactive,
O=C(Cn1cnc([N+](=O)[O-])c1)NCc1ccc(F)cc1,inactive,
COc1cccc(CNc2ccc3nc(-c4ccc(N)cc4)c(OC)n3n2)c1,inactive,
Cc1sc(N)c(C(=O)c2cccc(C(F)(F)F)c2)c1C,inactive,
O=C(O)/C=C\C(=O)Nc1ncn[nH]1,,10.9% [at 11.4 µM]
CC[C@@H]1OC(=O)[C@H](C)[C@H](O[C@@H]2C[C@](C)(OC)[C@H](O)[C@H](C)O2)[C@H](C)[C@H](O[C@@H]2O[C@@H](C)C[C@@H](N(C)C)[C@@H]2O)[C@](C)(O)C[C@H](C)C(=O)[C@H](C)[C@H](O)[C@]1(C)O,,0.695% [at 25.6 µM]
C#CCCCO/N=C1/C[C@@H](O)[C@@H](O)[C@@H]2[C@@H]3C(=O)N(C4CCCCC4)C(=O)[C@H]3CC[C@@H]12,,-32.2% [at 11.4 µM]
O=C(C/C=N/OCc1ccc(F)cc1Cl)c1cnc(-c2ccccc2)s1,1.26 µM (active),
CC(=O)Oc1ccccc1C(=O)Oc1ccccc1C(=O)O,inactive,
Cn1c(=O)c(-c2ccccc2)nc2cncnc21,inactive,
Cc1cc(NC(=O)c2ccco2)ccc1-n1cnnn1,17.8 µM (active),
CCOC(=O)N1N=C(c2ccccc2)CC1(O)C(F)(F)F (stereo not drawn),15.8 µM (active),

SMILES,AC50,"activity, negative = inhibition"
O=C(c1cnccn1)N1CCC[C@@]2(CCN(Cc3ccncc3)C2)C1,10 µM (active),
O=C(O)/C=C\C(=O)Nc1cccc2c1-c1ccccc1C2=O,,28.6% [at 11.4 µM]
CC(C)(C)CNCCO,,7.05% [at 11.4 µM]
O=C(C/C=N/OCc1ccc(Cl)cc1Cl)c1ccc(Cl)cc1,0.794 µM (active),
CC(C)Oc1ccc(C2CC(=O)NC3=C2C(=O)CCC3)cc1 (stereo not drawn),22.4 µM (active),
O=C1[C@H]2O[C@@H]2[C@@H](O)[C@H]2[C@H]1CCn1c(=O)n(Cc3cc4c(cc3Cl)OCO4)c(=O)n12,,14.6% [at 11.4 µM]
CC(C)N=C(N)/N=C(\N)Nc1ccc(Cl)cc1,inactive,
CCOC(=O)COc1c(C=O)cc(Br)cc1OC,6.31 µM (active),
CC(C)OC(=O)C(CC(=O)O)N1CCOCC1 (stereo not drawn),inactive,
O=S(=O)(c1ccccc1)N1CCC2(CCCN(c3ccccn3)C2)CC1,0.158 µM (active),
C/C(CC(=O)NC1CCCC1)=N\NC(=O)Cc1cccs1,inactive,
CC(=O)Nc1ccc(NC2=Nc3ccccc3N3C2=Nc2c(c(C)nn2-c2ccccc2)C3c2ccccc2)cc1 (stereo not drawn),2 µM (active),
S=C(NCc1ccco1)N1CCN(C(c2ccccc2)c2ccccc2)CC1,7.08 µM (active),
O=C1Nc2cc(C(=O)N3CCOCC3)ccc2SC1N1CCOCC1 (stereo not drawn),inactive,
Oc1ccc(C2Nc3cccc4cccc(c34)N2)c(O)c1,5.62 µM (active),
Oc1c(C(O)(c2ccccc2)c2ccc3ccccc3c2O)ccc2ccccc12,0.794 µM (active),
O=C(Nc1ccc(Cl)cc1)OCc1cc(-c2ccccc2Cl)on1,0.316 µM (active),
COc1ccccc1CNC(=O)CCCn1c(=O)c2ccccc2n(CC(=O)NC2CCCC2)c1=O,7.94 µM (active),
COc1cc2c(cc1OC)C(C(=O)N1CCOCC1)C(c1cccs1)N(C)C2=O (stereo not drawn),inactive,
O=c1c(-c2ccc(O)cc2)coc2cc(O)ccc12,10 µM (active),
Cc1ccc[n+](CC(=O)c2cc3ccccc3oc2=O)c1,inactive,
